Reference: PubChem BioAssay (NCI)
The panel holds about 79,000 compounds, 15% with a hit somewhere; the sample as a whole holds those more often. The source made the active and inactive calls. Rule as the data show it: active = growth inhibition above about 70%; inactive = the rest.

Legend:
[1] = NCI Yeast Anticancer Drug Screen. Data for the rad50 strain (AID 155);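 also: 0% = growth of vehicle-only cultures of the same strain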; details: S. cerevisiae rad50 strain growth inhibition; at 50.0 µM; hits give high values
Method in brief: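 Compounds were tested on a yeast strain with an engineered DNA damage repair alteration; the reported value is growth inhibition normalised to vehicle treatment.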

[2] = NCI Yeast Anticancer Drug Screen. Data for the mec2-1 strain (AID 157); details: S. cerevisiae mec2-1 strain, at 50.0 µM, hits give high values
Method in brief: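 Vehicle-treated cultures served as reference for growth inhibition of compound-exposed mec2-1 yeast.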

[3] = NCI Yeast Anticancer Drug Screen. Data for the sgs1 mgt1 strain (AID 161);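 also: 0% = growth of cultures given vehicle only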; details: S. cerevisiae sgs1 mgt1 strain, at 50.0 µM, hits give high values
Method in brief: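 Inhibition of yeast growth, normalised to vehicle-treated controls, is reported for a strain bearing genetic alterations in DNA damage repair.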

[4] = NCI Yeast Anticancer Drug Screen. Data for the cln2 rad14 strain (AID 165);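 also: 0% = growth equal to vehicle treated cultures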; details: S. cerevisiae cln2 rad14 strain, at 50.0 µM, hits give high values
Method in brief: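 Each compound was tested on cln2 rad14 yeast. Inhibition of growth was calculated against vehicle-exposed controls.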

[5] = NCI Yeast Anticancer Drug Screen. Data for the bub3 strain (AID 167); details: S. cerevisiae bub3 mutant strain, at 50.0 µM, hits give high values
Method in brief: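 Growth of a checkpoint-deficient yeast mutant is measured after compound exposure. Values represent inhibition relative to vehicle.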

[6] = NCI Yeast Anticancer Drug Screen. Data for the mlh1 rad18 strain (AID 175); details: S. cerevisiae mlh1 rad18 strain growth inhibition; at 50.0 µM; hits give high values
Method in brief: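 Vehicle-treated cultures served as the reference for growth inhibition in a yeast strain carrying DNA damage repair alterations exposed to each compound.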

Measured: growth inhibition

Oc1ccc(Cl)cc1N1CCOCC1
inactive: [1] 9.55% | [2] 24.1% | [3] 13.4% | [4] -15.2% | [5] -19.6% | [6] -15%

[N-]=[N+]=NS(=O)(=O)CCc1ccc(Cl)cc1
inactive: [1] 4.55% | [2] -3.95% | [3] -12.4% | [4] -55% | [5] -17.9% | [6] 4.85%

Clc1ccc(-c2cc3ccccc3[nH]2)cc1
inactive: [1] 23.9% | [2] -3.3% | [3] -1.25% | [4] -32.4% | [5] 2.4% | [6] -5.05%

N#Cc1ccccc1NC(=O)C(=O)C(C(=O)c1ccccc1-c1ccccc1)C1OC(=O)c2ccccc21 (configuration not stated)
inactive: [1] 24.4% | [2] 5.25% | [3] 11.7% | [4] -43% | [5] 2.25% | [6] 0.95%

c1ccc(CCCCc2ccccn2)cc1
inactive: [1] 32% | [2] -13.1% | [3] 31.6% | [4] 0.2% | [5] 27.4% | [6] 25%

COC(=N)CC(=O)C(C)(C)C
inactive: [1] -6.4% | [2] -15.9% | [3] -13.7% | [4] -9.65% | [5] -6.25% | [6] -7.2%

NC(=O)N/N=C/c1cccc2ccccc12
inactive: [1] 24.2% | [2] 9.05% | [3] -8.8% | [4] 6.35% | [5] 4.05% | [6] -0.7%

COC1(OC)C2(Cl)CCC1(Cl)C(OC(C)=O)C2 (configuration not stated)
inactive: [1] -21.4% | [2] -5% | [3] 4.65% | [4] 26.8% | [5] -8% | [6] -10.7%

COc1ccc(C(=O)Sc2c(-c3ccccc3)c(=O)n(-c3ccccc3)c(=S)n2-c2ccccc2)cc1
inactive: [1] 0.75% | [2] -4.9% | [3] 2.45% | [4] 1.7% | [5] 0.6% | [6] 10.1%

CCN(CC)CC(=N)N(CC)c1ccccc1
inactive: [1] 26.5% | [2] 6.95% | [3] 4.7% | [4] 11.9% | [5] 23.8% | [6] 28.5%

CCCCc1ccc(NC(=O)c2cccnc2)cc1
inactive: [1] 3% | [2] 14.4% | [3] 36.5% | [4] 15.2% | [5] -3.4% | [6] 27.6%

CC1(C)N=C(N)N=C(N)N1CCCCc1ccccc1
inactive: [1] -23.7% | [2] -41.9% | [3] -27.4% | [4] -25.4% | [5] -71.8% | [6] -16.6%

CCCC(C)NC(=O)c1ccc(OCC)cc1 (configuration not stated)
inactive: [1] -12.6% | [2] -3% | [3] -4.95% | [4] -44% | [5] -12.3% | [6] -3.85%

CN(C)c1nc(Oc2nc(N(C)C)nc(N(C)C)n2)nc(N(C)C)n1
inactive: [1] -21.8% | [2] -26.6% | [3] -30.9% | [4] -8.5% | [5] -21.4% | [6] -31.9%

CC1COCC(C)N1CC(OCc1ccccc1)c1ccccc1 (configuration not stated)
inactive: [1] -5.7% | [2] -2.2% | [3] -15.4% | [4] -52.2% | [5] -7.9% | [6] -15.5%

CC1CCC2C(C)(C)CC3(C)CCC1C23O (configuration not stated)
inactive: [1] 29.9% | [2] 45.5% | [4] 30.4% | [5] 61.6%
active: [3] 81% | [6] 83.2%

c1ccc(COC2COC(OCc3ccccc3)C(OCc3ccccc3)C2OCc2ccccc2)cc1 (configuration not stated)
inactive: [1] 1.05% | [2] -3.45% | [3] 3.4% | [4] -36.4% | [5] 12.4% | [6] -3.3%

C1CCN=C(N2CCCCCC2)CC1
inactive: [1] -16.9% | [2] -4.2% | [3] -5.8% | [4] -33% | [5] 13.6% | [6] -6.25%

C/C(=C/C(=O)Nc1ccc2ccccc2c1)Nc1ccc2ccccc2c1
inactive: [1] -5.4% | [2] 6.65% | [3] 5.9% | [4] -8.95% | [5] 10.4% | [6] -15.1%

c1ccc(-c2oc3ccc4ccccc4c3c2-c2ccc(OCCN3CCCC3)cc2)cc1
inactive: [2] 58.4% | [3] 66.8% | [4] 61.2% | [5] 51.4% | [6] 61.5%
active: [1] 75.8%

CC1=C(O)c2cc3c(cc2C(=O)C1=O)OCO3
inactive: [1] -21.5% | [2] -0.95% | [3] -15% | [4] -15.6% | [5] -18.4% | [6] 26.9%

Cc1ccc(S(=O)(=O)OCC23CCC(C4CC42)C2CC23)cc1 (configuration not stated)
inactive: [1] -21.9% | [2] -28.5% | [3] -14.8% | [4] 4.2% | [5] -10.1% | [6] 10.4%

NC(=S)NCCN1CCOCC1
inactive: [1] -8.85% | [2] -5.95% | [3] -1.9% | [4] -15.7% | [5] 2.25% | [6] 10%

Cc1ccc(-c2cc(-c3cc(-c4ccc(C)cc4)nc(N)n3)nc(N)n2)cc1
inactive: [1] 3.7% | [2] -13.4% | [3] -20.1% | [4] -13.2% | [5] -25.1% | [6] -13%

CCOC(=O)/C(C#N)=C/c1cccc(Cl)c1
inactive: [1] 28.6% | [2] 30% | [3] 38.9% | [4] 13.3% | [5] 13.4% | [6] 44%

CCN(Cc1ccc(S(=O)(=O)O)cc1)c1cccc(S(=O)(=O)O)c1
inactive: [1] 14.1% | [2] 26.4% | [3] 18.4% | [4] -20.9% | [5] -18.2% | [6] 9.35%

COC(=O)[C@H]1N[C@@H](C(=O)OC)C23CCC[C@H]2CC[C@]1(C(OC)OC)C3
inactive: [1] -3.5% | [2] 2.25% | [3] 14.4% | [4] -3.8% | [5] -0.65% | [6] -16.1%

CCOCCN1CCN(CCOCC)CC1
inactive: [1] -11.9% | [2] -9.75% | [3] -9.65% | [4] -18.4% | [5] 27.6% | [6] 14%

O=C1C2=C(CCC2)C(=O)N1c1ccc(N2C(=O)C3=C(CCC3)C2=O)cc1
inactive: [1] -12.6% | [2] -4.55% | [3] -16.2% | [4] -15.4% | [5] -10.6% | [6] -13.2%

Cc1cccc(N=C2NC(=O)C(CC(=O)Nc3ccccc3Cl)S2)c1 (configuration not stated)
inactive: [1] -16.8% | [2] -35.8% | [3] 12.8% | [4] 7.45% | [5] 0.95% | [6] -1.55%

C=CCOc1ccccc1C
inactive: [1] -21.9% | [2] -29.9% | [3] -0.85% | [4] 8.1% | [5] -21.7% | [6] -14.9%

Cc1ccc(N=c2oc3c(ccc4ccccc43)nc2Nc2ccc(C)cc2)cc1
inactive: [1] -33.5% | [2] -32.5% | [3] -46.2% | [4] -35.5% | [5] -32.8% | [6] -19%

O=C1NC(N2CCOCC2)=N/C1=C\c1ccccc1O
active: [6] 81.2%
inactive: [1] -1.3% | [2] -26% | [3] -7.8% | [4] -8.65% | [5] 16.1%

Cc1c(N)cc2c(c1N)C(C)(C)CC2(C)C
inactive: [1] 1.35% | [2] -2.2% | [3] -0.4% | [4] -6.35% | [5] 11.1% | [6] -4.6%

CC(=O)Oc1cccc(O)c1
inactive: [1] -1.55% | [2] -3.65% | [3] -15.2% | [4] -22.5% | [5] -4.15% | [6] 3%

COc1cc(=O)cc2n(c1=O)CCC2
inactive: [1] -8.45% | [2] -5.05% | [3] -13.2% | [4] -28% | [5] 8.5% | [6] -2.25%

C1CCN(CCC2CCNCC2)C1
inactive: [1] 5.5% | [2] -19.4% | [3] -15.1% | [4] 13.5% | [5] -1% | [6] 3.8%

CC1(C)CC(=O)C(C=O)C(=O)C1
inactive: [1] -6.85% | [2] -13.7% | [3] -38.3% | [4] -2.3% | [5] 3% | [6] -22.9%

O=S(=O)(O)Cc1cccc2ccccc12
inactive: [1] 38% | [2] 6.7% | [3] 11.8% | [4] -17.6% | [5] -2.65% | [6] 22.6%

COC(=O)c1cc(Cl)ccc1OCC(=O)NCc1ccc(Cl)cc1
inactive: [1] 9.1% | [2] -3.3% | [3] 11.8% | [4] -5.85% | [5] -26.1% | [6] 12.1%

CC(C)CCOC(=O)N(C)c1ccccc1
inactive: [1] 9.3% | [2] 0.2% | [3] 10.3% | [4] -17.9% | [5] -24% | [6] -9.8%

COc1ccc(OC)c2cc3c(cc12)C(=O)c1ccccc1C3=O
active: [2] 70.2% | [4] 90.7% | [5] 94.6%
inactive: [1] 10.6% | [3] 25.2% | [6] 46.9%
